Results as given in PubChem BioAssay (NCI).
About 83,000 compounds went through this panel and 20% of them were active in at least one assay; those are over-represented in the sample as a whole.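 Step 1: grow cells in 96-well plates. Step 2: add test compound at a single concentration. Step 3: incubate 48 h. Step 4: record percent growth.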 Active and inactive are the calls of the source. Rule for the calls: active = growth percent below 10; inactive = the rest.

Columns and labels:
Assay in all cases: NCI-60 one-dose screen, 48 h (100 = growth as untreated, 0 = no growth, -100 = all killed)
Details in all cases: 10 µM unless noted
[1] = test system: NCI-H23 lung
[2] = test system: NCI-H226 lung
[3] = test system: NCI-H322M lung
[4] = test system: HOP-62 NSCLC
[5] = test system: NCI-H460 lung
[6] = test system: NCI-H522 lung
[7] = test system: A549/ATCC NSCLC
[8] = test system: 786-0 renal
[9] = test system: COLO 205 colon
[10] = test system: DU-145 prostate
[11] = test system: MALME-3M melanoma
[12] = test system: MDA-MB-231 breast
[13] = test system: RXF 393 renal
[14] = test system: SF-268 CNS
[15] = test system: SF-295 CNS
[16] = test system: SF-539 CNS
[17] = test system: UACC-257 melanoma
[18] = test system: M14 melanoma
[19] = test system: HCT-15 colon
[20] = test system: K-562 leukemia

Measured: growth

COc1cc(/C=C/C(=O)Nc2cccnc2Nc2cc(OC)c(OC)c(OC)c2)cc(OC)c1OC
inactive: [1] 93% | [2] 93.1% | [3] 115% | [4] 106% | [5] 95.4% | [6] 87.6% | [7] 85.4% | [8] 86.3% | [9] 113% | [10] 105% | [11] 107% | [12] 90.7% | [13] 108% | [14] 105% | [15] 92.8% | [16] 98.1% | [17] 93.4% | [18] 100% | [19] 97.3%

COc1cc2c(-c3nc4cc(Cl)c(F)cc4s3)cc(=O)oc2c(C)c1OC
active: [1] -48.6% | [2] -48.8% | [3] 7.69% | [4] -65.7% | [5] -36.1% | [6] -83.9% | [7] -53.9% | [8] -70.2% | [9] -46.6% | [10] -85.3% | [20] -22.6% | [12] -50.4% | [14] -63.5% | [15] -81.5% | [16] -89% | [17] -77.6% | [18] -35.2% | [19] -39.1%

COc1cc2c(C#N)n3c(c2cc1OC)C(=O)C(c1ccccc1)Oc1ccccc1-3 (stereo not given)
active: [6] -32.4%
inactive: [1] 20.5% | [2] 21.8% | [3] 85.5% | [4] 53.8% | [5] 66.9% | [7] 11.5% | [8] 48.5% | [9] 80.3% | [10] 72.8% | [20] 29.7% | [12] 64.1% | [14] 43% | [15] 28.4% | [16] 83.5% | [17] 89.3% | [18] 44.7% | [19] 31.5%

CCCCCCC/C(=N\N=C(N)N)c1ccc(O)cc1
inactive: [1] 57.5% | [3] 56.9% | [4] 43.9% | [5] 26.7% | [6] 47.7% | [7] 51.9% | [8] 63.1% | [10] 53.4% | [11] 50.6% | [14] 45% | [15] 55.7% | [16] 63.5% | [17] 27.1% | [18] 24.9% | [19] 64%
active: [2] -8.37% | [9] -88.8% | [12] -22.5% | [13] -35.5%

CCCCCCC(C)(O)c1ccccc1 (stereo not given)
inactive: [1] 102% | [2] 106% | [3] 126% | [4] 105% | [5] 110% | [6] 100% | [7] 110% | [8] 108% | [9] 114% | [10] 118% | [20] 101% | [12] 109% | [13] 124% | [14] 107% | [15] 125% | [16] 110% | [17] 115% | [18] 105% | [19] 110%

COc1ccc(/C=C(\C#N)c2ccccc2)cc1
inactive: [1] 95.7% | [2] 89.6% | [3] 97.5% | [4] 99.6% | [5] 98.9% | [6] 90.1% | [7] 81.8% | [8] 102% | [9] 103% | [10] 103% | [20] 28.8% | [12] 78.4% | [14] 95.2% | [15] 94.7% | [16] 87.3% | [17] 85.9% | [18] 88.7% | [19] 59.5%

O=C1CCCN1C1CCN(Cc2cc3ccccc3[nH]c2=O)c2ccccc21 (stereo not given)
inactive: [1] 82.7% | [2] 78.3% | [3] 83.2% | [4] 79.5% | [5] 102% | [6] 63% | [7] 98.8% | [8] 85.2% | [9] 106% | [10] 101% | [11] 76.4% | [12] 92.6% | [13] 99.4% | [14] 94.7% | [15] 72.3% | [16] 97.2% | [17] 114% | [18] 86.1% | [19] 92.4%
